Data as given in PubChem BioAssay AID1053118 (Broad Institute, 2014).
Potency and affinity values are given separately. Unmarked numbers belong to inactive results.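 How the source made its calls: active means fitted half-maximal concentration for ATP signal loss at most twice the top valid dose; inconclusive means flat curve between -70 and -30%, or an invalid fit; inactive means flat within ±30%, wrong direction, or potency past limit.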

experiment: viability loss in HepG2 hepatoma cells – cell-based, cherry-picks, set 5, cytotoxicity control, dose response (AID 1053118); conditions: ATP luminescence, 72 h; series mostly up to 26 µM; activity change, negative = cytotoxicity: at the top concentration;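 further: 0% = neutral control wells and -100% = mitoxantrone positive control wells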

Compound | activity change, negative = cytotoxicity
Cc1ccc(S(=O)(=O)N2CC[C@@H]3[C@H]2c2cc(-c4cccc(C(=O)N(C)C)c4)ccc2N[C@@H]3CO)cc1 | -14.5% [at 23.5 µM]
CCC(C)(C)NC(=O)C(OC(=O)c1ccco1)c1ccccc1OC (centres undefined) | -12.4%
COC(=O)C[C@@H]1CC[C@H]2[C@@H](COc3ccc(NC(=O)Cc4cccs4)cc3C(=O)N2C)O1 | -10.2% [at 23.5 µM]
C[C@@H]1CN([C@H](C)CO)C(=O)c2cc(NC(=O)CCCN(C)C)ccc2O[C@H]1CN(C)Cc1ccc(-c2ccccc2)cc1 | -18.8%
C[C@@H]1CN([C@@H](C)CO)C(=O)c2cc(-c3ccccc3)cnc2O[C@@H]1CN(C)C(=O)c1cccc(F)c1 | -14.6%
N#Cc1ccc(-c2ccc3c(c2)[C@@H]2[C@@H](CCN2S(=O)(=O)c2cccc(F)c2)[C@@H](CO)N3)cc1 | 0.13% [at 23.5 µM]
Cc1ccc(CS(=O)Cc2ccc(C(=O)NC3CCCC(C)C3C)o2)cc1 (centres undefined) | -8.58%
CCCc1cc(C(=O)OC)c(NC(=O)CCC(=O)O)s1 | -20.8%
CC(C)Cc1nnc(NC(=O)CSc2nc(N)cc(=O)[nH]2)s1 | -7.72%
CC(C)(C)[S@](=O)N1Cc2cc(C(=O)NCc3ccccc3F)nc(-c3cccc(-c4cncnc4)c3)c2[C@@H]1CCO | 5.05%
C[C@H]1CN([C@@H](C)CO)C(=O)c2cc(-c3ccccc3)cnc2O[C@H]1CN(C)Cc1ccccc1 | -17.2%
Cc1ccc(O)c(-c2cc(-c3cccc(Br)c3)n[nH]2)c1 | 2.04%
O=C(NCc1ccccc1)c1ccc(-c2cn[nH]c2)c2ccoc12 | 42.2%
CC(C)NC(=O)N(C)C[C@H]1Oc2ccc(NC(=O)CCN3CCOCC3)cc2C(=O)N([C@H](C)CO)C[C@@H]1C | -12.2%
